Bioassay records from PubChem BioAssay.
Sampled rows, rich in hits. Any-hit rate of the full collection: about 4%.
D1 antag = Antagonist of Human D 1 Dopamine Receptor: qHTS | HEK293 TREx D1 cells, calcium flux, dopamine EC80; stronger effect = lower value | activity change, negative = inhibition, % at 10 µM | 360,000 compounds, 3.2% hits; in the data active = activity change below about -30%; note: % is set by controls: 0 for no effect and ±100 for the full control effect
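Cells carrying a force-coupled, tetracycline-inducible human D1 receptor report calcium flux. Each well gets a 10 s baseline, compound with 180 s monitoring, then an EC80 dopamine stimulus with a second 180 s kinetic read.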
D1 ag = Allosteric Agonists of the Human D1 Dopamine Receptor: qHTS; activation, % at 2 µM; AID 504660, 2011; 360,000 compounds, 1% hits; HEK293 T-REx D1 cells, calcium flux, agonist mode; D(1A) dopamine receptor (Homo sapiens), P21728; note: 0% is about no effect
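Inducible HEK293 T-REx D1 cells, force-coupled to calcium signalling, were plated at 4000 cells/well with tetracycline and held overnight at 30 C. After no-wash calcium dye loading, compound-evoked calcium rise over 180 s flagged agonists.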
TRHR PAM = qHTS for Small Molecule Agonists and Allosteric Enhancers of Human TRH Receptor: Primary Screen for Enhancers. TRHR cells, fluo-8 calcium fluorescence, EC20 TRH enhancement. enhancement, % at 2 µM. 360,000 compounds, 0.66% hits. AID 493056, 2011. Thyrotropin-releasing hormone receptor (Homo sapiens), P34981; in the data active = enhancement above about 30%; note: 0% is about no effect
Target sequence (P34981 whole entry, looked up): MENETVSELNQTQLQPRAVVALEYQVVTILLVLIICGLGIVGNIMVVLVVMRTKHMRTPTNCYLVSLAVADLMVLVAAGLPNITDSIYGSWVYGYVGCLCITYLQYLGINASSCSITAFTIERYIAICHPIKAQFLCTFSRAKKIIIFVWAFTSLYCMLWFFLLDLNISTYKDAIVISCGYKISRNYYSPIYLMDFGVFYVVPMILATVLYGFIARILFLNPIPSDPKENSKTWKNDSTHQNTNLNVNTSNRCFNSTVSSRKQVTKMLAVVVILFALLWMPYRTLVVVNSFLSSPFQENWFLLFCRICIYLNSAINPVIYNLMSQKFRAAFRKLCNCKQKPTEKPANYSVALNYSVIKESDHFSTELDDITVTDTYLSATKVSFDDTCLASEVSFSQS
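Enhancer read-out: after compound pinning and an initial kinetic agonist-mode read, an EC20 of TRH (10 nM final) was injected and fluo-8 calcium signal (Ex 480/Em 530) followed at 1 s/cycle for 100 cycles in TRHR-expressing cells.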
Glioma ERSR ind = qHTS for Inducers of the Endoplasmic Reticulum Stress Response (ERSR) in Human Glioma: qHTS; U87-MG GRP78 promoter luciferase reporter, 16 h; Potency, µM, without a hit: top-dose activation, most hits filed as activators; 420,000 compounds, 0.02% hits; active = well fitted activation curve with a large enough effect; note: potency is the fitted concentration of half-maximal effect; series mostly up to about 76 µM; % of control where 0% means no effect; nearly all actives have a fitted effect of over 35% in size
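ERSR induction read as luciferase luminescence (Bright-Glo, 10 min at room temperature) in stably transfected human U87-MG glioma cells exposed to compounds for 16 h, using GRP78 as sensor.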
D1 potentiator = Potentiators of Human D1 Dopamine Receptor: qHTS; 360,000 compounds, 0.036% hits; potentiation, % at 10 µM; AID 504651, 2011; HEK293 TREx D1 cells, calcium flux, dopamine EC20 potentiation; D(1A) dopamine receptor (Homo sapiens), P21728; in the data active = potentiation above about 30%; note: 0% is about no effect
TRHR agonist = qHTS for Small Molecule Agonists and Allosteric Enhancers of Human TRH Receptor: Primary Screen for Agonists; Thyrotropin-releasing hormone receptor (Homo sapiens), P34981; TRHR cells, calcium flux fluo-8, FDSS agonist mode; activation, % at 2 µM; 360,000 compounds, 0.18% hits; note: 0% is about no effect
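Fluo-8-loaded TRHR cells; 10 s baseline, compound added, kinetic Ca2+ fluorescence read 1/s, agonist mode.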
* = called active by the depositor; ? = inconclusive; . = no result given; ! = a repeat was not active. Cut-off read from the data, not from the text of the source, unless noted: active = activation above about 30%; inactive = the rest.

SMILES	D1 antag	D1 ag	TRHR PAM	Glioma ERSR ind	D1 potentiator	TRHR agonist
CCc1ccc(C(=O)COC(=O)CNC(=O)COc2ccccc2)cc1	2	-1	3	-1%	-3	-1
COc1ccccc1CNS(=O)(=O)c1c(C(=O)N2CCC(C)CC2)c(C)n(C)c1C	-7	0	0	-4%	0	1
Cc1ccc(NC(=O)c2nc(S(=O)(=O)Cc3ccccc3C)ncc2Cl)cc1C	-40*	3	-23	-18%	-9	-1
CCN(CC)C(=O)c1ccc(Cn2cc([N+](=O)[O-])cn2)o1	-37*	7	12	5%	-1	0
COc1ccc(-c2ccc(=O)n(CC(=O)Nc3ccc(OC)c(OC)c3)n2)cc1	-40*	5	-1	-4%	-1	0
COc1cccc(N(C(=O)c2snc(C(N)=O)c2N)C(C(=O)NCC2CCCO2)c2ccc(F)cc2)c1 (configuration not stated)	-2	4	-2	-8%	.	0
Cc1n[nH]c(C)c1CCc1nc2c3ccccc3nc(SCC(=O)Nc3ccc(F)cc3)n2n1	-18	3	6	-11%	0	0
Cc1oc(-c2ccc(Cl)cc2)nc1CSc1nc2ncccc2[nH]1	-8	1	6	-2%	-4	0
O=C(Nc1ccc(Br)cc1)C1CCN(S(=O)(=O)c2cccc3nsnc23)CC1	-33*	8	-5	2%	-1	0
CCN(CC)CCC(c1ccc(N(C)C)cc1)c1c(O)cc(OC)cc1OC (configuration not stated)	-6	8	1	-2%	3	1
COc1ccccc1NS(=O)(=O)c1cccc(C(=O)OCC(=O)Nc2cc(C)on2)c1	-32*	2	0	-5%	-6	1
O=c1cc(-c2ccccc2)nc2nc(SCc3ccccc3)[nH]n12	-32*	1	1	1%	-7	0
COc1ccc(NC(=O)CC2C(=O)N(c3ccc(OC)cc3)C(=O)N2CCC2=CCCCC2)cc1 (configuration not stated)	-31*	1	0	5%	-2	0
Cc1cccc2sc(N(Cc3cccnc3)C(=O)CCc3ccccc3)nc12	.	56*	12	-3%	6	-1
CCc1ccc(NC(=O)C2CCCN(S(=O)(=O)c3ccc4c(c3)CCCN4C(C)=O)C2)cc1 (configuration not stated)	-32*!	3	15	-5%	-10	0
CC(=O)n1cc(/C=N/NC(=O)c2ccccc2O)c2ccccc21	-7	3	-3	?	-3	1
OCCN1CC(O)C(O)C(O)C1CO (configuration not stated)	.	.	.	-6%	.	.
CC1CCc2nc(-c3cc4c(ccc5ccccc54)oc3=O)sc2C1 (configuration not stated)	.	.	.	-4%	.	.
CCCCCCCCCC[n+]1ccc(/C=C/c2c(C)[nH]c3ccccc23)c2ccccc21	.	.	.	-12%	.	.
C=CCn1c(=O)/c(=C/c2ccc(Cl)cc2)s/c1=C(/C#N)c1nnc2n1CCCCC2	-4	2	-13	-2%	-7	0
Cc1cc[n+](-c2[nH]c(=O)sc2/C=N/NC([S-])=Nc2ccccc2)cc1	8	6	-1	-3%	6	2
CCOC(=O)c1ccccc1NC(=O)c1cc2c(s1)-c1ccccc1SC2	-45*	3	-4	-3%	0	0
O=C1OC2(c3ccccc31)c1cc(I)c(O)c(I)c1Oc1c2cc(I)c(O)c1I	-42*	411*	-10	1%	-1	242*
CC1=Nc2ccccc2/C1=C(/C)c1c(C)[nH]c2ccccc12	.	.	.	-1%	.	.
COC(=O)C(C)(C)ONC(=O)Nc1ccccc1[N+](=O)[O-]	-17	2	31*	-3%	-3	0
SMILES	D1 antag	D1 ag	TRHR PAM	Glioma ERSR ind	D1 potentiator	TRHR agonist
C/C=C\C1=C(CO)[C@H](O)[C@H]2OC2[C@@H]1O (some centres not stated)	.	.	.	0%	.	.
CCCCn1c(N)c(N(CCOC)C(=O)c2ccc(C)c(S(=O)(=O)N3CCCCC3)c2)c(=O)[nH]c1=O	-38*	6	6	-2%	-2	0
C#CCN(Cc1ccc(OC)cc1)S(=O)(=O)C=C	.	.	.	-9%	.	.
CCCCOC(=O)c1ccc(NC(=O)COC(=O)C2CSC3(C)CCC(=O)N23)cc1 (configuration not stated)	-46*	22	-4	2%	-7	2
CC(=O)c1cccc(NC(=O)CN(C)Cc2ccc(OC(F)F)cc2)c1	-35*	8	-7	-1%	-4	-1
CCCCN(C(=O)c1ccc2c(c1)NC(=O)CS2)c1ccccc1	-36*	10	-3	-4%	.	1
O=C(O)c1c(-c2ccccc2)oc2ccc(OCc3c(F)cccc3Cl)cc12	0	36*	13	-2%	1	-1
S=C(NCc1ccncc1)Nc1cccc(Cl)c1	6	10	-1	-5%	-2	1
COc1ccccc1NC(=O)C1CCN(S(=O)(=O)c2ccc3c(c2)NC(=O)C(C)S3)CC1 (configuration not stated)	-30*	13	-1	-4%	-1	1
Cc1c(NC(=O)CCc2ccc(S(=O)(=O)N3CCOCC3)cc2)c(=O)n(-c2ccccc2)n1C	.	.	.	-7%	.	.
Cc1cccc(N2C(=O)N3[C@@H]4c5ccccc5OC[C@@H]4[C@@H](c4ccccc4)[C@@]3(C)C2=O)c1	1	4	0	-4%	0	1
O=C(OCc1ccccc1)N1CCc2ccccc21	6	2	0	-6%	-6	-1
Cc1ccc(NC(=O)CN(C)Cc2cccs2)cc1Cl	6	-3	33*	2%	-2	0
COc1ccc2cc(C(C)CO)ccc2c1 (configuration not stated)	.	.	.	-1%	.	.
Cc1nc(C)c(-c2ccc(SCC(=O)Nc3cccc(F)c3)nn2)s1	-32*	10	7	0%	2	-1
COCCNC(=O)/C(C#N)=C/c1cc(C)n(C2CCCCC2)c1C	-17	2	0	-6%	-5	-1
O=S(=O)(c1ccc(F)cc1)N1CCC(c2nc3ccccc3[nH]2)CC1	5	2	-1	-6%	-2	0
COc1ccc(-c2ccc3c(N)c(C(=O)Nc4cc(F)ccc4C)sc3n2)cc1	4	7	6	1%	-4	-1
CC(C)(CC(=O)NCc1ccc(Cl)cc1Cl)CC1=NS(=O)(=O)c2ccccc2N1	-51*	21	-3	-7%	-5	0
COC(=O)c1c(C)[nH]c(C=Nc2ccc(OC)cc2)c1C	4	0	38*	1%	0	0
COc1c(CC(=O)c2cc3c(cc2O)OC(C)(C)C(O)C3)ccc2c1C=CC(C)(C)O2 (configuration not stated)	.	.	.	0%	.	.
